Each structure is given as a SMILES string. Entries with a potency or affinity are not part of this list. Activity calls are given as the source filed them. The rule behind the calls is not given here.

The test is described as follows: cytotoxicity in HeLa cells, dose response, cytotoxicity control, cell-based, 24 h, dry powder (AID 651774). As to conditions: HeLa viability, CellTiter-Glo ATP luminescence; series mostly up to 35 µM. For orientation: ATP-based viability assays read luminescence as a measure of living cells.
As to `O=C(Cc1ccccc1-c1ccccc1)NC1CCCC1`, the outcome was inactive.
The same measure for `CCCn1nnnc1NCc1ccc(C(C)C)cc1`: “inactive”; for `O=C(Cc1ccc(-c2ccccc2)cc1)NC1CCCC1`: “inactive”.
As to `CS(=O)(=O)c1cccc(CC(=O)NC2CCCC2)c1`, the compound was classed as inactive.
`N#Cc1ccc(CC(=O)NC2CCCC2)cc1`: the compound was called inactive.
As to `CC(C)c1ccc(CNc2nnnn2C)cc1`, the compound was called inactive.
On to `O=C(Cc1ccc(-c2ccccc2)cc1)N1CCC1`, for which the outcome was inactive.
Consider `O=C(NCc1ccc(-c2ccccc2)cc1)C1CCCC1`, for which the outcome was inactive.
The result for `CCn1nnc(NCc2ccc(C(C)C)cc2)n1` reads “inactive”; that for `CS(=O)(=O)c1ccc(CC(=O)NC2CCCC2)cc1`, “inactive”.
Turning to `O=C(Cc1cccc(-c2ccccc2)c1)NC1CCCC1`, the result was inactive.
The result for `O=C(Cc1ccc(-c2ccccc2)cc1)N1CCCCC1` reads “inactive”; that for `Cc1cccc(CC(=O)NC2CCCC2)c1`, “inactive”; that for `O=C(Cc1ccc(-c2ccccc2)cc1)NCC1CCCC1`, “inactive”.
Turning to `O=C(Cc1cccnc1)NC1CCCC1`, the compound was called inactive.
The result for `Cc1ccccc1CC(=O)NC1CCCC1` reads “inactive”; that for `FC(F)(F)c1ccc(CNc2nn[nH]n2)cc1`, “inactive”; that for `O=C(CCc1ccc(-c2ccccc2)cc1)NC1CCCC1`, “inactive”.
For `O=C(Cc1ccc(-c2ccccc2)cc1)NC1CCCCC1`, the result was inactive.
The same measure for `O=C(Cc1ccc(-c2ccccc2)cc1)NC1CCOCC1`: “inactive”; for `O=C(Cc1ccccc1I)NC1CCCC1`: “inactive”.
The same measure for `CN1CCN(C(=O)Cc2ccc(-c3ccccc3)cc2)CC1`: “inactive”; for `CN(Cc1ccc(N2CCCC2)cc1)c1nnnn1C`: “inactive”; for `Cn1nnc(NCc2ccc(N3CCCC3)cc2)n1`: “inactive”.
The same measure for `c1cc(N2CCCC2)ccc1CNc1nn[nH]n1`: “inactive”.
In the case of `O=C(Cc1ccc(-c2ccccc2)cc1)NC1CCNCC1`, the outcome was inactive.
The same measure for `O=C(NC1CCCC1)Oc1ccc(-c2ccccc2)cc1`: “inactive”; for `CN(C(=O)Cc1ccc(-c2ccccc2)cc1)C1CCCC1`: “inactive”.

(Values after PubChem BioAssay AID651774 (Broad Institute, 2012).)
